Compounds with a hit are over-represented: about 3.7% of the library has one in this group of screens.
p53 reactivator: qHTS assay for re-activators of p53 using a Luc reporter | H1299 p53-A138V BP100-luciferase reporter, luminescence, 24 h | Potency, µM (highest dose often 92.2 µM), most hits filed as activators | 0.063% of 320,000 active; note: nearly all actives have a fitted effect of over 45% in size
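H1299 (p53-null), stable ts p53-A138V + BP100-Luc; 1000 cells/well, Opti-MEM/10% FBS; cpd 4 pt, 1:5; 24 h, 37 deg C, 5% CO2; detection reagent 10 min RT; luminescence.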
ClpP mod: qHTS Assay for Activators of ClpP. ATP-dependent Clp protease proteolytic subunit (Bacillus subtilis (strain 168)), P80244. purified B. subtilis ClpP, FRET peptide cleavage, 20 min. Potency, µM (doses to about 57.5 µM). 1.9% of 340,000 active; active = well fitted falling curve with a large enough effect; inconclusive = small, poorly fitted or top-dose-only effect; inactive = no such curve, though single readings can be large or run the other way; note: the source files actives as falling curves though it sought activators and does not explain the sign; nearly all actives have a fitted effect of over 65% in size
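Purified B. subtilis ClpP, 10 microg/mL final in Tris/HCl pH8 with KCl, BSA, glycerol and Tween-20, cleaved an Abz/nitrotyrosine-quenched decapeptide. Fluorescence (ex 320, em 430) was read at 0 and 20 min at room temperature. Delta was normalized to 5.8 microM ADEP and DMSO/no-enzyme controls.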
A549 tox: Nrf2 qHTS screen for inhibitors: counterscreen for cytotoxicity | A549 ARE-Fluc cells, CellTiter-Fluor viability, 18-24 h | Potency, µM (top dose mostly 46 µM), actives largely listed as inhibitors | 0.16% of 390,000 active | AID 504648, 2011
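A549 ARE-Fluc cells in 5% FBS OPTI-MEM, 5000 cells/well, rested 2 h then exposed to compounds in concentration-response for 18-24 h at 37 °C. Viability by CellTiter-Fluor fluorescence (Ex 405/Em 525) after 30 min; luciferase luminescence (BugLite, 15 min, RT) read afterwards.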
Nrf2 block: Nrf2 qHTS screen for inhibitors. A549 ARE-Fluc reporter, luciferase luminescence, 18-24 h. 2.1% of 360,000 active. AID 504444, 2011. Potency, µM (titrated, usually from 46 µM), actives largely listed as inhibitors; note: nearly all actives have a fitted effect of over 60% in size
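A549 ARE_Fluc cells (5000/well, 5% FBS OPTI-MEM) pre-incubated 2 h, then treated with compounds 18-24 h at 37C/5% CO2 in concentration-response. CellTiter-Fluor viability read first; BugLite luciferase luminescence after 15 min at room temperature gives Nrf2 activity.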
miR-21 reporter: qHTS Assay for Modulators of miRNAs and/orActivators of miR-21; Potency, µM (doses to about 38.3 µM), most hits filed as activators; HeLa miR-21 FLuc reporter, luciferase, 48 h; 340,000 tested, under 10 active; AID 2288, 2010;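 note: miR-21 action dims this reporter so a rising signal means less miR-21 action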
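HeLa cells endogenously expressing miR-21, stably carrying CMV-driven firefly luciferase with a downstream miR-21 binding site, 2000 cells/well. Titrations up to approximately 40 uM, 48 hours; luciferase luminescence read.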
Nrf2 activator: qHTS of Nrf2 Activators; 0.31% of 410,000 active; AREc32 ARE-luciferase reporter (MCF7-derived line), luminescence, 24 h; Potency, µM (series often up to 46.1 µM), hits mostly activators; note: nearly all actives have a fitted effect of over 65% in size
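AREc32_Fluc, 1000 cells/well, OPTI-MEM + 5% FBS, o/n 37 deg C 5% CO2; 23 nL cpd by pin tool, 24 hr; Steady-Glo 30 min RT, luminescence.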
Each line names hits and unclear results; the compound was inactive in the other large screens. Unless noted, calls come from the whole dose curve; as a rule, active = well fitted curve in the direction sought with a large enough effect; inconclusive = small, poorly fitted or top-dose-only effect, or another doubt; inactive = no such curve, though single readings can be large; an effect the other way counts as inactive or inconclusive.

Cc1nc2ccccc2c(=O)n1NC(=O)c1c(O)c2c(n(CC(C)C)c1=O)CCCC2	A549 tox inconclusive, Nrf2 block inconclusive
COc1ccc(-c2ccccc2)cc1NCc1ccc(OC)c(OC)c1	ClpP mod 28µM
CCOc1ccc(N2CC(NC(=O)Cc3ccccc3)CC2=O)cc1 (stereo not given)	none (no result: p53 reactivator, Nrf2 block)
COc1ccc(-c2noc(-c3ccc(N4CCN(c5ccc(OC)cc5)CC4)c([N+](=O)[O-])c3)n2)cc1	none (no result: p53 reactivator)
Cc1cc(N2CCC(C)CC2)n2ncc(-c3ccccc3)c2n1	p53 reactivator inconclusive, ClpP mod 32µM (no result: Nrf2 block)
CC(C)Cn1c(-c2ccc(S(=O)(=O)N3CCCC3)cc2)csc1=Nc1ccccc1	Nrf2 block 16µM, miR-21 reporter inconclusive (no result: p53 reactivator)
CCCN(C(=O)NCc1noc2ccc(C)cc12)c1ccc(Cl)c(Cl)c1	none (no result: p53 reactivator)
CC(C)c1ccc(S(=O)(=O)c2n[nH]n3c2nc(=O)c2ccccc23)cc1	ClpP mod 25µM
CCOc1ccc(C(=O)OCc2cc(=O)n3nc(C4CC4)sc3n2)cc1	Nrf2 block inconclusive (no result: p53 reactivator)
CCc1ccccc1NC(=O)CSc1nc2ccccc2nc1Cc1cccc(OC)c1	none (no result: p53 reactivator, Nrf2 block)
CCCc1nc2ccccc2c(=O)n1NC(=O)c1c(O)c2ccccc2n(C)c1=O	Nrf2 block 18µM
COCCCn1c2nc3ccccc3nc2c2c(=O)n(CC3CCCO3)cnc21 (stereo not given)	ClpP mod 13µM
COc1ccc(N2C(=O)c3ccccc3NC23CCCCC3)cc1	p53 reactivator inconclusive, ClpP mod 28µM, Nrf2 block inconclusive
CCc1ccc(S(=O)(=O)c2n[nH]n3c2nc(=O)c2ccccc23)cc1	ClpP mod 32µM
O=S(=O)(c1cccc(F)c1)N1CCN(c2ncnc3scc(-c4ccc(F)cc4)c23)CC1	ClpP mod 25µM, Nrf2 block inconclusive (no result: miR-21 reporter)
O=C(CN(c1ccc(Cl)c(C(F)(F)F)c1)S(=O)(=O)c1ccccc1)N/N=C/c1cccc2c1OCCO2	ClpP mod 22µM
COc1ccc(CCNC(=O)c2nn(-c3ccc(C)cc3)c(=O)c3c2c2ccccc2n3C)cc1OC	ClpP mod inconclusive (no result: p53 reactivator)
COc1ccc(-c2oc3ccc(N4CCOCC4)cc3c2C#CCO)cc1	Nrf2 block 18.4µM (no result: p53 reactivator, miR-21 reporter)
N#Cc1c(-c2ccccc2)cc(-c2ccccc2)nc1SCC(O)CS(=O)(=O)Cc1ccccc1 (stereo not given)	ClpP mod inconclusive (no result: p53 reactivator)
CCOC(=O)c1ccc(NC(=O)CCn2ccc(C)n2)cc1	none (no result: p53 reactivator)
CCc1ccc(N2C(=O)CC(c3cc(OC)ccc3OC)C3=C2COC3=O)cc1 (stereo not given)	none (no result: p53 reactivator)
COc1ccc(OCC(=O)Nc2ccc(Cl)cc2)cc1	none (no result: ClpP mod)
O=C(CSc1n[nH]c(=O)n1C1CC1)Nc1cc(Cl)ccc1Oc1ccccc1	A549 tox inconclusive, Nrf2 block 18µM, miR-21 reporter inconclusive
CC1=C(C(=O)N(C)C)CC(CC(=O)NCCCN(C)C)C(=O)N1CCC1=CCCCC1 (stereo not given)	none (no result: p53 reactivator, A549 tox, Nrf2 block, miR-21 reporter)
C[C@H](CO)N1C[C@H](C)[C@H](CN(C)C(=O)NC2CCCCC2)Oc2cc(-c3cccnc3)ccc2S1(=O)=O	none (no result: p53 reactivator, A549 tox, Nrf2 block, miR-21 reporter)
CCS(=O)(=O)NCCc1cc2cc(C)c(C)cc2[nH]c1=O	none
CC(C)Sc1nc2sc3c(c2c2nnc(SCC(=O)NCc4ccco4)n12)CCCC3	ClpP mod 32µM
Cc1ccc2cc(CCNS(=O)(=O)c3ccc(Br)cc3)c(=O)[nH]c2c1C	Nrf2 block 23.1µM
CCOC(=O)N1CCC(Nc2ncnc3c2cnn3-c2ccccc2)CC1	ClpP mod inconclusive, Nrf2 block 16µM
CCCC1C(C#N)=C(N)Oc2cc(C)n(C)c(=O)c21 (stereo not given)	ClpP mod 32µM
COc1ccc(-c2ccc(-c3noc(-c4cccc(OC)c4)n3)c(OC)n2)cc1	ClpP mod 3.16µM
